Potency and outcome data for 16 compounds are collected here from PubChem BioAssay (Tox21).

Inconclusive results are not listed. A number with no mark means an inactive call. The source made the active and inactive calls. Unless noted, calls follow the shape of the dose curve; as a rule, active = well fitted curve in the direction sought with a large enough effect in the repeat runs; inconclusive = weak or mixed curves; inactive = no such curve, though single readings can be large; an effect the other way counts as inactive or inconclusive.

Test [1] can be described thus: qHTS assay to identify small molecule antagonists of the thyroid receptor (TR) signaling pathway (AID 743065). Also: series mostly up to about 70 µM; nearly all actives have a fitted effect of over 55% in size. The method in brief:
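GH3.TRE-Luc rat pituitary cells (two TREs driving luciferase) were dosed with compound, then stimulated with 1 nM T3 (final) for 23.5 h at 37 C. ONE-Glo luminescence was the read-out, with CellTiter-Fluor fluorescence as the cytotoxicity counter-screen.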
Background: Quantitative high-throughput screening tests each substance at several concentrations.

For test [2], the system named is thyroid hormone receptor (rat, GH3 cells). The test is described as follows: qHTS assay to identify small molecule agonists of the thyroid receptor (TR) signaling pathway (AID 743066; calls by dose curve).
A short description of test [3]: qHTS assay to identify small molecule antagonists of the estrogen receptor alpha (ER-alpha) signaling pathway - cell viability counter screen (AID 743074; calls by dose curve;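 also: HEK293 cells carrying ER-alpha-UAS-bla reporter stimulated with 17beta-estradiol; nearly all actives have a fitted effect of over 45% in size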).
Test [4] is described as follows: qHTS assay to identify small molecule antagonists of the estrogen receptor alpha (ER-alpha) signaling pathway using the BG1 cell line - cell viability counter screen (AID 743081).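 Also: compound given together with 17beta-estradiol as the ER stimulus; series mostly up to about 70 µM; nearly all actives have a fitted effect of over 45% in size.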
In test [5] the target is Aromatase (Homo sapiens) (UniProt P11511). The test is described as follows: qHTS assay to identify aromatase inhibitors (AID 743083). Also: series mostly up to about 70 µM; nearly all actives have a fitted effect of over 55% in size.
A short description of test [6]: qHTS assay to identify aromatase inhibitors - cell viability counter screen (AID 743084).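 Also: cells stimulated with testosterone during compound exposure; nearly all actives have a fitted effect of over 55% in size.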
For test [7], the target named is Aryl hydrocarbon receptor (Homo sapiens) (UniProt P35869). Nature of the test: qHTS assay to identify small molecule that activate the aryl hydrocarbon receptor (AhR) signaling pathway (AID 743085).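 Also: HG2L7.5c1 human HepG2 liver cells with stably integrated DRE-driven firefly reporter; series mostly up to about 70 µM; nearly all actives have a fitted effect of over 15% in size.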 The method in brief: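 A multiplexed format paired cell viability (CellTiter-Fluor fluorescence) with AhR-dependent luciferase output (ONE-Glo luminescence) in the same wells of HepG2 DRE-luc cells after 24 h compound exposure at 37C.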

The nature of test [8]: qHTS assay to identify small molecule that activate the aryl hydrocarbon receptor (AhR) signaling pathway - cell viability counter screen (AID 743086).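 Also: HepG2 liver cells carrying the AhR DRE luciferase reporter; series mostly up to about 70 µM; nearly all actives have a fitted effect of over 45% in size.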 Put shortly: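 HepG2-AhR-luc (HG2L7.5c1) cells, 4000/well, treated 24 h at 37 C with compound; viability measured as CellTiter-Fluor fluorescence after 30 min in the same wells as the luciferase read.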
Test [9] can be described thus: qHTS assay to identify small molecule antagonists of the peroxisome proliferator-activated receptor gamma (PPARg) signaling pathway - cell viability counter screen (AID 743194). Also: nearly all actives have a fitted effect of over 55% in size. Put shortly:
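Cytotoxicity counter screen in PPARg-bla HEK293H cells, same wells as reporter assay. Compounds plus 50 nM rosiglitazone (final) for 17 h at 37 C, then viability read by CellTiter-Glo luminescence.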

Test [10] in a line: qHTS assay for small molecule agonists of the antioxidant response element (ARE) signaling pathway (AID 743202; active = well fitted activation curve with a large enough effect in the signal ratio in the repeat runs, not every such curve was filed as active; the % refers to the signal ratio). The method in brief:
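HepG2 ARE-bla cells; 16 h treatment at 37 C; FRET-based beta-lactamase fluorescence read after 2 h substrate incubation at room temperature.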

Test [11] in a line: qHTS assay for small molecule agonists of the antioxidant response element (ARE) signaling pathway - cell viability counter screen (AID 743203; calls by dose curve; also: nearly all actives have a fitted effect of over 55% in size). Put shortly: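 Luminescence read-out (CellTiter-Glo, 30 min at room temperature) measured cell viability in the same wells as the ARE beta-lactamase reporter. HepG2 ARE-bla cells were treated with compounds for 16 hrs at 37C/5% CO2.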

Test [12] in a line: qHTS assay for small molecule activators of the heat shock response signaling pathway - cell viability counter screen (AID 743209). Also: nearly all actives have a fitted effect of over 50% in size. Put shortly:
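HSE-bla HeLa; 1500 cells/well; overnight 37 C, 5% CO2; compound 5 h 37 C; LiveBLAzer B/G substrate 2.5 h RT; CellTiter-Glo 30 min RT; luminescence.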

Test [13] in a line: qHTS assay for small molecule activators of the heat shock response signaling pathway (AID 743210; active = well fitted activation curve with a large enough effect in the signal ratio in the repeat runs, with a control signal flat, not every such curve was filed as active; the % refers to the signal ratio;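 also: HeLa cells with beta-lactamase reporter driven by heat shock elements; series mostly up to about 63 µM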). Put shortly: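 Following overnight attachment, HSE-bla HeLa cells received test compounds for 5 h at 37 C; beta-lactamase activity was then detected via FRET substrate fluorescence.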
Test [14] can be described thus: qHTS assay to identify small molecule agonists of the peroxisome proliferator-activated receptor delta (PPARd) signaling pathway - cell viability counter screen (AID 743211). Also: nearly all actives have a fitted effect of over 55% in size. The method in brief:
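Tox21 library compounds, delivered in DMSO, were incubated 17 h with PPARd-bla HEK293H cells; cytotoxicity was taken from CellTiter-Glo luminescence read 30 min after reagent addition.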

Test [15] in a line: qHTS assay to identify small molecule antagonists of the estrogen receptor alpha (ER-alpha) signaling pathway using the BG1 cell line (AID 743080; calls by dose curve; also: series mostly up to about 70 µM; nearly all actives have a fitted effect of over 25% in size). Put shortly:
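Antagonist mode: compounds in DMSO were pinned onto BG1-Luc-4E2 cells alongside 17beta-estradiol agonist, incubated 21.5 h, and ERE-driven luciferase measured with ONE-Glo. Cytotoxicity was multiplexed using CellTiter-Fluor fluorescence.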

The target of test [16] is Peroxisome proliferator-activated receptor gamma (Homo sapiens) (UniProt P37231). The test is described as follows: qHTS assay to identify small molecule agonists of the peroxisome proliferator-activated receptor gamma (PPARg) signaling pathway (AID 743094; active = well fitted activation curve with a large enough effect in the signal ratio in the repeat runs, not every such curve was filed as active; the % refers to the signal ratio). The method in brief:
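HEK293H PPARg-bla cells, 5 h settle at 37C/5% CO2; compound (DMSO) 17 h, 37C; B/G FRET substrate 1 h RT; fluorescence intensity read-out. qHTS format.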

For test [17] the target is unchanged. The test is described as follows: qHTS assay to identify small molecule antagonists of the peroxisome proliferator-activated receptor gamma (PPARg) signaling pathway (AID 743191; calls by dose curve; also: nearly all actives have a fitted effect of over 30% in size; also: potency is read from the fitted curve at half-maximal effect). Put shortly:
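GeneBLAzer PPARg UAS-bla HEK293H cells, 5 h post-plating, exposed to compounds 17 h at 37C. LiveBLAzer B/G FRET substrate added for 1 h at room temperature; beta-lactamase reporter read by fluorescence intensity.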

Test [18] deals with Estrogen receptor (Homo sapiens) (UniProt P03372). The test is described as follows: qHTS assay to identify small molecule agonists of the estrogen receptor alpha (ER-alpha) signaling pathway (AID 743075; calls by dose curve;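 also: HEK293 GripTite cells with ER-alpha and UAS-driven beta-lactamase reporter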).
For test [19] the target is unchanged. Nature of the test: qHTS assay to identify small molecule agonists of the estrogen receptor alpha (ER-alpha) signaling pathway using the BG1 cell line (AID 743079). Also: nearly all actives have a fitted effect of over 20% in size.

Chain of Aromatase (Homo sapiens) (P11511 whole entry, looked up): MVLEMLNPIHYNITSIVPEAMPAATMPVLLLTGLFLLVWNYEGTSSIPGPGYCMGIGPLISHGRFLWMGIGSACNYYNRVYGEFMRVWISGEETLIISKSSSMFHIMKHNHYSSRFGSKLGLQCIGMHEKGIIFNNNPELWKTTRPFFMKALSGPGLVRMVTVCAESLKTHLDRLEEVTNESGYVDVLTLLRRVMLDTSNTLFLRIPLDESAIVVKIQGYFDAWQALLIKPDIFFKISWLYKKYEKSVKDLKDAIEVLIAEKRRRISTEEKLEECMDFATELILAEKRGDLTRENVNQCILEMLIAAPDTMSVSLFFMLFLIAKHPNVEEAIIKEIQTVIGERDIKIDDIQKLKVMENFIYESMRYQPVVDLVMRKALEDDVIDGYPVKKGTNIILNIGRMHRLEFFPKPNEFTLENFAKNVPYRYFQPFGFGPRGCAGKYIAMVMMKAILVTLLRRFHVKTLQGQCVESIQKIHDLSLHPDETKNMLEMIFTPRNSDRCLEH
Chain of Peroxisome proliferator-activated receptor gamma (Homo sapiens) (P37231 whole entry, looked up): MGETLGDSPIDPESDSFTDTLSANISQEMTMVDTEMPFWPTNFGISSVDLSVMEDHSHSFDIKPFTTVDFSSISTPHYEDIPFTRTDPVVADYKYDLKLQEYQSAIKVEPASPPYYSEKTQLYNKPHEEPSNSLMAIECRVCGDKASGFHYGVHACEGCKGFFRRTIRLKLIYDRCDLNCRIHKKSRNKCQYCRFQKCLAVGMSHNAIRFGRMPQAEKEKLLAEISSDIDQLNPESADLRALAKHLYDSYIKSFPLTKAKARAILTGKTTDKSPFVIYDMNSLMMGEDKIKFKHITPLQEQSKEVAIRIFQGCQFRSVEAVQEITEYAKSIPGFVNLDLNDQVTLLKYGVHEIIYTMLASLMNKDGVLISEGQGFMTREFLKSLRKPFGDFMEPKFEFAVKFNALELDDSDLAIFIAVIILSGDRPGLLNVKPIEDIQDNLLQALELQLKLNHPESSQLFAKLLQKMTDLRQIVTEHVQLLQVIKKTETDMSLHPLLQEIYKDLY
Chain of Aryl hydrocarbon receptor (Homo sapiens) (P35869 whole entry, looked up): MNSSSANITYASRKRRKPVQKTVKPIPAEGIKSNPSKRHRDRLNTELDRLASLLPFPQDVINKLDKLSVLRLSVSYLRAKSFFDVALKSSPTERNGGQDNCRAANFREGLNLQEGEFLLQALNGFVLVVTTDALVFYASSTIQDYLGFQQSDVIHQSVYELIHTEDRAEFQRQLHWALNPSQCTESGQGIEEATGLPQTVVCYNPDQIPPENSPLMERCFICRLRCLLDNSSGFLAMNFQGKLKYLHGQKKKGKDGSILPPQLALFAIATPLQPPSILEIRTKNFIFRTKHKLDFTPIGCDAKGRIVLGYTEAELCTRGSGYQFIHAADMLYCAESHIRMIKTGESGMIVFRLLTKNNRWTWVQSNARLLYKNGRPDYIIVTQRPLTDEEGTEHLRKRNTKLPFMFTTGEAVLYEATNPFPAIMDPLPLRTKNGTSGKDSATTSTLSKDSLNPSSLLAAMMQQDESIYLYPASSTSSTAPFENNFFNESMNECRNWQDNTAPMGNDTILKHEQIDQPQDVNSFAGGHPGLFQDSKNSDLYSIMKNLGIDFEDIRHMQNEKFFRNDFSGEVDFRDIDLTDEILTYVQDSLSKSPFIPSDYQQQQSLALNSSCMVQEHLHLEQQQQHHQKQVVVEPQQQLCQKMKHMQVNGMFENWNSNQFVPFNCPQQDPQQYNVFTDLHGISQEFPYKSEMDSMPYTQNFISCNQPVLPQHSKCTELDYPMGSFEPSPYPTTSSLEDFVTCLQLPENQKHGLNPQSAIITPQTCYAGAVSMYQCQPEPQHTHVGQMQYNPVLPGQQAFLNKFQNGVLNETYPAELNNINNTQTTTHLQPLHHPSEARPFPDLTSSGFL
Chain of Estrogen receptor (Homo sapiens) (P03372 whole entry, looked up): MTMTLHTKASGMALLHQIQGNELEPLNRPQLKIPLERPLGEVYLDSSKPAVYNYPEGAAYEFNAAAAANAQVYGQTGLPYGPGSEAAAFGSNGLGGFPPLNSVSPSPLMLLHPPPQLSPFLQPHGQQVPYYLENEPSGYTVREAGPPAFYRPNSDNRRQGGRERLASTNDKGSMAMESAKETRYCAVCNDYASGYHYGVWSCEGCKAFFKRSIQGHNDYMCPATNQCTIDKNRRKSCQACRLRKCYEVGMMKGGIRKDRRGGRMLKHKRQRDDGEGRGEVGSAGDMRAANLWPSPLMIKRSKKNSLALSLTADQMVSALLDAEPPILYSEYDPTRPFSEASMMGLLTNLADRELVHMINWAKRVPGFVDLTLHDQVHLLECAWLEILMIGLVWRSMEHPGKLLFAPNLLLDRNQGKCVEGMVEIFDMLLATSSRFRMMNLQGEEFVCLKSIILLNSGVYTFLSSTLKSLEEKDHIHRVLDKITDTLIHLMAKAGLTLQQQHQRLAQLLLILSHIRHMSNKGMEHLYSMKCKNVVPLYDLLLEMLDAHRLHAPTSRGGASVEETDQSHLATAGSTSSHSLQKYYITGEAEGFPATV

Consider `Cc1ccccc1N=C(N)N=C(N)N`, for which the Potency entry in [1], in test [3], in [6], in test [7], in test [8] and in [10] was “inactive” each time. Moreover, the compound was classed as inactive in [2], in test [4], in test [5], in test [9], in test [11] and in test [12]. The result in test [13] and in [14] was inactive.
For `CC(C)NNC(=O)c1ccncc1`, the Potency entry in test [1], in test [3], in test [15], in test [6], in test [8] and in test [16] was “inactive” throughout. For the same compound, in test [17], the Potency entry is “inactive”. The compound was called inactive in test [2], in test [4], in test [5], in test [9], in test [12] and in [13]. Moreover, the compound was classed as inactive in test [14].
`O=Cc1cccc(Br)c1`: the Potency result in [1], in [3], in test [6], in test [7], in [8] and in test [16] was “inactive” in each case. Besides, the Potency result in test [17] is “inactive”. Further, the outcome in test [2], in test [4], in test [5], in [9], in test [11] and in test [12] was inactive. For the same compound, the call in test [13] and in [14] was inactive.
Consider `CCCc1nn(C)c2c(=O)[nH]c(-c3cc(S(=O)(=O)N4CCN(C)CC4)ccc3OCC)nc12`, for which the Potency result in [1], in [3], in [6], in test [8], in [16] and in test [17] was “inactive” in each case. In test [10], the Potency entry is “inactive”. The compound was classed as inactive in test [2], in test [4], in [5], in test [11], in [12] and in [13].
Turning to `CC[N+](C)(CC)CCOC(=O)C1c2ccccc2Oc2ccccc21`, the Potency entry in test [1], in test [3], in [6], in [7], in test [8] and in test [16] was “inactive” in each case. Also, the Potency result in test [17] and in test [10] was “inactive” throughout. The outcome in test [2], in test [4], in test [5], in [9], in test [11] and in test [12] was inactive. In test [14], the compound was called inactive.
Regarding `O=C(c1ccccc1O)c1ccccc1O`, the Potency entry in test [1], in test [3], in test [18], in test [19], in test [15] and in test [6] was “inactive” throughout. The Potency entry in [7] and in test [8] was “inactive” in each case. Also, the outcome in test [2], in [4], in test [11], in [12], in test [13] and in [14] was inactive. The Potency in test [17] is 43.2 µM (active).
As to `CCCCOCCOC(=O)CCCCCCCCC(=O)OCCOCCCC`, the Potency entry in test [1], in test [3], in test [6], in test [7], in test [8] and in [17] was “inactive” throughout. In addition, the call in test [2], in [4], in [5], in [9], in [12] and in test [13] was inactive. In test [14], the call was inactive.
`CCCCCCC#CC(=O)OC`: the Potency result in test [1], in test [3], in [6], in [7], in [8] and in test [16] was “inactive” throughout. The Potency result in test [17] is “inactive”. The compound was classed as inactive in test [2], in test [4], in test [5], in [9], in test [12] and in test [13]. In addition, in [14], the outcome was inactive.
`CCOc1ccccc1OCC`: the Potency result in test [1], in [3], in test [6], in [7], in [8] and in [16] was “inactive” in each case. In addition, the Potency result in [17] was “inactive”. Besides, the outcome in test [2], in test [4], in test [5], in test [9], in test [11] and in [12] was inactive. Moreover, the outcome in test [13] and in [14] was inactive.
`O=C(c1ccccc1)C1(O)CCCCC1`: the Potency entry in [1], in test [3], in test [6], in test [7], in test [8] and in [17] was “inactive” in each case. Further, the call in test [2], in [4], in test [5], in [9], in test [12] and in test [13] was inactive. The result in test [14] was inactive.
In the case of `CC(C)C1CCC(O)CC1` (centres undefined), the Potency result in test [1], in [3], in test [6], in test [7], in test [8] and in [16] was “inactive” throughout. Further, the Potency result in test [17] was “inactive”. The outcome in [2], in test [4], in test [5], in [9], in test [12] and in test [13] was inactive. Further, in [14], the compound was classed as inactive.
With `COc1c(N2CCNC(C)C2)c(F)cc2c(=O)c(C(=O)O)cn(C3CC3)c12` (centres undefined), the Potency result in test [1], in [3], in test [6], in test [7], in test [8] and in [17] was “inactive” each time. Also, the compound was classed as inactive in test [2], in test [4], in test [5], in [9], in [11] and in test [12]. Besides, the outcome in test [13] and in test [14] was inactive.
In the case of `O=CN(CCO)CCO`, the Potency entry in [1], in [3], in test [6], in test [7], in test [8] and in test [16] was “inactive” each time. The Potency entry in test [17] was “inactive”. Further, the call in [2], in [4], in test [5], in test [9], in [11] and in test [12] was inactive. Moreover, the compound was classed as inactive in test [13] and in test [14].
Take `C=C(C)C(=O)OCCOCCOCCOCCOC(=O)C(=C)C`: the Potency entry in test [1], in [3], in [6], in [7] and in test [8] was “inactive” in each case. The outcome in test [2], in [4], in test [5], in [11], in test [12] and in [13] was inactive. Besides, the outcome in [14] was inactive.
In the case of `CC1(C)[C@@H]2CC[C@@]1(C)[C@H](O)C2`, the Potency result in [1], in test [3], in test [6], in test [7] and in test [8] was “inactive” in each case. For the same compound, the result in [2], in test [4], in [5], in [9], in [11] and in test [12] was inactive. In addition, the compound was called inactive in test [13] and in test [14].
`CCCCCCCCCCCCSC`: the Potency entry in [1], in test [3], in test [6], in [7], in test [8] and in test [16] was “inactive” in each case. The Potency entry in test [17] was “inactive”. For the same compound, the outcome in [2], in test [4], in test [5], in [9], in test [11] and in [12] was inactive. Besides, the compound was classed as inactive in test [13] and in test [14].
